Laboratory results from the supplement of paper PMC6897291.

Key:
[1] = tested on: RIVA; assay: growth inhibition by drug plus 177Lu-lilotomab satetraxetan (1 - RLU/untreated control) (fraction); higher = stronger inhibition; settings: 177Lu-lilotomab satetraxetan 0.5 ug/ml
In short: (§1)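 Compound doses on the pre-printed Selleck Cambridge Cancer Compound library plates were 10/100 nM for RIVA cells and 10/1,000 nM for U-2932 cells, seeded at 3,000 cells/well. Before seeding, cells were washed after 18 h with or without a radiolabelled anti-CD37 antibody conjugate (~600 MBq/mg; 0.5 µg/ml RIVA, 1 µg/ml U-2932). Growth inhibition was derived from RealTime-Glo luminescence relative to untreated no-drug control wells. Readings were taken daily starting on day 3, each after 1 h at 37°C, and each well's RLU was divided by the mean of 48 such wells per plate and subtracted from 1.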

[2] = tested on: U-2932; assay: growth inhibition by drug alone (1 - RLU/untreated control) (fraction); higher = stronger inhibition; settings: 177Lu-lilotomab satetraxetan 0 ug/ml
In short: as §1

[3] = tested on: U-2932; assay: growth inhibition by drug plus 177Lu-lilotomab satetraxetan (1 - RLU/untreated control) (fraction); higher = stronger inhibition; settings: 177Lu-lilotomab satetraxetan 1 ug/ml
In short: as §1

[4] = tested on: RIVA; assay: growth inhibition by drug alone (1 - RLU/untreated control) (fraction); higher = stronger inhibition; settings: 177Lu-lilotomab satetraxetan 0 ug/ml
In short: as §1

Structure (SMILES) | growth inhibition by drug plus 177Lu-lilotomab satetraxetan ([1]; 100 nM, time (day): 5) | growth inhibition by drug plus 177Lu-lilotomab satetraxetan ([1]; 100 nM, time (day): 6) | growth inhibition by drug alone ([2]; 10 nM, time (day): 3) | growth inhibition by drug alone ([2]; 10 nM, time (day): 4) | growth inhibition by drug alone ([2]; 10 nM, time (day): 5) | growth inhibition by drug alone ([2]; 10 nM, time (day): 6) | growth inhibition by drug alone ([2]; 1000 nM, time (day): 3) | growth inhibition by drug alone ([2]; 1000 nM, time (day): 4) | growth inhibition by drug alone ([2]; 1000 nM, time (day): 5) | growth inhibition by drug alone ([2]; 1000 nM, time (day): 6) | growth inhibition by drug plus 177Lu-lilotomab satetraxetan ([3]; 10 nM, time (day): 3) | growth inhibition by drug plus 177Lu-lilotomab satetraxetan ([3]; 10 nM, time (day): 4) | growth inhibition by drug plus 177Lu-lilotomab satetraxetan ([3]; 10 nM, time (day): 5) | growth inhibition by drug plus 177Lu-lilotomab satetraxetan ([3]; 10 nM, time (day): 6) | growth inhibition by drug plus 177Lu-lilotomab satetraxetan ([3]; 1000 nM, time (day): 3) | growth inhibition by drug plus 177Lu-lilotomab satetraxetan ([3]; 1000 nM, time (day): 4) | growth inhibition by drug plus 177Lu-lilotomab satetraxetan ([3]; 1000 nM, time (day): 5) | growth inhibition by drug plus 177Lu-lilotomab satetraxetan ([3]; 1000 nM, time (day): 6) | growth inhibition by drug plus 177Lu-lilotomab satetraxetan ([1]; 10 nM, time (day): 3) | growth inhibition by drug plus 177Lu-lilotomab satetraxetan ([1]; 10 nM, time (day): 4) | growth inhibition by drug plus 177Lu-lilotomab satetraxetan ([1]; 10 nM, time (day): 5) | growth inhibition by drug plus 177Lu-lilotomab satetraxetan ([1]; 10 nM, time (day): 6) | growth inhibition by drug plus 177Lu-lilotomab satetraxetan ([1]; 100 nM, time (day): 3) | growth inhibition by drug plus 177Lu-lilotomab satetraxetan ([1]; 100 nM, time (day): 4) | growth inhibition by drug alone ([4]; 10 nM, time (day): 3) | growth inhibition by drug alone ([4]; 10 nM, time (day): 4) | growth inhibition by drug alone ([4]; 10 nM, time (day): 5) | growth inhibition by drug alone ([4]; 10 nM, time (day): 6) | growth inhibition by drug alone ([4]; 100 nM, time (day): 3) | growth inhibition by drug alone ([4]; 100 nM, time (day): 4) | growth inhibition by drug alone ([4]; 100 nM, time (day): 5) | growth inhibition by drug alone ([4]; 100 nM, time (day): 6)
Cc1cc(Nc2cc(N3CCN(C)CC3)nc(/C=C/c3ccccc3)n2)n[nH]1 | 0.36 | 0.357 |  |  |  |  |  |  |  |  |  |  |  |  |  |  |  |  |  |  |  |  |  |  |  |  |  |  |  |  |  | 
Nc1ccc(-c2ccc3ncc4ccc(=O)n(-c5cccc(C(F)(F)F)c5)c4c3c2)cn1 [Torin 2] | 0.881 | 0.887 | 0.465 | 0.318 | 0.24 | 0.244 | 0.937 | 0.963 | 0.974 | 0.981 | 0.305 | 0.238 | 0.247 | 0.312 | 0.953 | 0.97 | 0.98 | 0.986 | 0.613 | 0.549 | 0.527 | 0.515 | 0.838 | 0.874 |  |  |  |  |  |  |  | 
COc1ccc(/C=C\c2cc(OC)c(OC)c(OC)c2)cc1O [Combretastatin A4] | 0.963 | 0.971 | 0.967 | 0.973 | 0.979 | 0.983 | 0.965 | 0.975 | 0.981 | 0.985 | 0.971 | 0.978 | 0.983 | 0.986 | 0.965 | 0.979 | 0.985 | 0.988 | 0.964 | 0.976 | 0.98 | 0.984 | 0.936 | 0.949 | 0.953 | 0.965 | 0.971 | 0.975 | 0.924 | 0.936 | 0.954 | 0.964
CCc1cc(Nc2nccc(-c3c(-c4ccc(OC)c(C(=O)Nc5c(F)cccc5F)c4)nc4ccccn34)n2)c(OC)cc1N1CCC(N2CCN(S(C)(=O)=O)CC2)CC1 | 0.481 | 0.461 | 0.0467 | -0.0848 | -0.0609 | -0.106 | -0.14 | -0.0216 | -0.0601 | -0.147 | -0.00397 | 0.0169 | 0.0318 | 0.0887 | -0.153 | 0.0173 | 0.00224 | -0.0976 | 0.374 | 0.514 | 0.532 | 0.545 | 0.381 | 0.455 | 0.0601 | -0.0266 | -0.11 | -0.339 | 0.205 | 0.0778 | 0.0473 | -0.0711
Cn1cc(-c2ccc3nnc(Sc4ccc5ncccc5c4)n3n2)cn1 | 0.561 | 0.584 | 0.0784 | 0.0569 | -0.0234 | -0.0672 | 0.09 | 0.0464 | -0.0633 | -0.0059 | 0.0469 | 0.105 | 0.177 | 0.212 | 0.0614 | 0.085 | 0.142 | 0.222 | 0.61 | 0.637 | 0.638 | 0.635 | 0.458 | 0.538 | 0.0128 | 0.0644 | 0.0167 | -0.227 | -0.0367 | 0.0223 | 0.00017 | -0.0611
CC(C)(C)c1[nH]cnc1/C=c1\[nH]c(=O)/c(=C/c2ccccc2)[nH]c1=O [NPI-2358 (Plinabulin)] | 0.972 | 0.976 | 0.142 | 0.0848 | 0.0507 | -0.0221 | 0.964 | 0.971 | 0.974 | 0.98 | 0.0693 | 0.123 | 0.165 | 0.213 | 0.968 | 0.975 | 0.98 | 0.984 | 0.505 | 0.546 | 0.548 | 0.574 | 0.955 | 0.967 | 0.00478 | -0.0503 | -0.112 | -0.272 | 0.941 | 0.953 | 0.959 | 0.963
COc1cc2ncnc(Nc3ccc(F)c(Cl)c3)c2cc1NC(=O)/C=C/CN1CCCCC1 | 0.387 | 0.392 | -0.101 | -0.0931 | -0.078 | 0.0128 | -0.222 | -0.156 | -0.164 | -0.0283 | -0.0733 | -0.0275 | 0.0218 | 0.0574 | -0.26 | -0.16 | -0.0838 | 0.0995 | 0.446 | 0.525 | 0.55 | 0.538 | 0.262 | 0.366 | -0.299 | -0.339 | -0.376 | -0.409 | -0.261 | -0.3 | -0.331 | -0.346
Cc1[nH]c2ccccc2c1CCNCc1ccc(/C=C/C(=O)NO)cc1 [Panobinostat] | 0.988 | 0.987 | 0.545 | 0.448 | 0.353 | 0.31 | 0.98 | 0.982 | 0.982 | 0.983 | 0.585 | 0.524 | 0.461 | 0.445 | 0.979 | 0.981 | 0.983 | 0.986 | 0.93 | 0.93 | 0.939 | 0.944 | 0.987 | 0.988 | 0.637 | 0.535 | 0.447 | 0.328 | 0.977 | 0.977 | 0.975 | 0.975
O=C(O)C(=O)O.[NH-]C1CCCCC1[NH-].[Pt+2] (stereo not given) [Oxaliplatin (Eloxatin)] | 0.534 | 0.531 | 0.138 | 0.113 | -0.0491 | -0.0738 | 0.613 | 0.565 | 0.489 | 0.46 | 0.123 | 0.163 | 0.223 | 0.284 | 0.675 | 0.638 | 0.604 | 0.608 | 0.6 | 0.598 | 0.621 | 0.626 | 0.453 | 0.516 | 0.335 | 0.288 | 0.293 | 0.22 | -0.171 | -0.0865 | -0.121 | -0.155
